These entries were drawn from the full list.
aSyn 5UTR act: Activators working through SNCA 5'UTR binding (MLPCN) | alpha-synuclein 5'UTR reporter, activators screen | activity score, % (tested at 7.5 µM), hits read low | 300,000 tested, 7.1% active; in the data active = activity score below about -60%
Each line names hits and unclear results; the compound was inactive in the other large screens.

COc1cccc(/C=C/C(=O)c2c(O)cc(C)oc2=O)c1O	aSyn 5UTR act -111
C=CCn1c(=NC(=O)c2ccco2)sc2cc(C(=O)OC)ccc21	aSyn 5UTR act -77
Clc1cccc(/C=N/Nc2nnc(Cl)c3ccccc23)c1	aSyn 5UTR act -197
Cc1cc(-c2ccccc2)nc(N/N=C/c2ccccc2)n1	aSyn 5UTR act -110
Cc1cc(F)ccc1NC(=O)Nc1ccc2c(c1)OCO2	aSyn 5UTR act -72
O=C(NCc1ccncc1)Nc1ccc2c(c1)OCO2	aSyn 5UTR act -64.3
N/C(=N\OC(=O)c1cccnc1)c1ccc(Cl)cc1Cl	aSyn 5UTR act -152.7
O=C1c2ccccc2C(=O)C1c1ccnc2ccccc12	none
Cc1nc(-n2[nH]c3c(c2=O)CCCC3)[nH]c(=O)c1Cc1ccccc1	none
C=C[C@@]1(C)CC(=O)[C@]2(O)[C@@]3(C)[C@@H](O)CCC(C)(C)[C@@H]3[C@H](OC(C)=O)[C@H](O)[C@@]2(C)O1	none
CCN1/C(=C/C=C/c2oc3ccc(-c4ccccc4)cc3[n+]2CC)Oc2ccc(-c3ccccc3)cc21	none
COc1ccc(C(=O)Nc2nc3ccccc3s2)c(OC)c1	none
CCOC(=O)c1[nH]c2ccc(C)cc2c1N	aSyn 5UTR act -233.7
COc1cccc(CNC(C)C(=O)Nc2ccc3c(c2)OCCO3)c1 (stereo not given)	aSyn 5UTR act -88.9
O=C(NC1CCCCC1)c1cc(-c2ccccc2Cl)on1	aSyn 5UTR act -162
Cc1ccccc1-c1nc2cc(Cl)ccc2o1	aSyn 5UTR act -183
Cc1nc(NC(=O)c2ccc(Br)s2)sc1C(=O)N(C)C	aSyn 5UTR act -121.9
CCOC(=O)COc1cccc2c(=O)n(CC(=O)NCc3ccccc3)ccc12	none
Cc1ccc(NC(=O)C(=O)N2CCCC2)cc1Cl	aSyn 5UTR act -106.7
CC1CCN(c2ncnc3c2cnn3-c2ccccc2)CC1	aSyn 5UTR act -119
CC(=O)Oc1ccccc1C(=O)Nc1ccccc1	aSyn 5UTR act -93
O=C1NC(=Nc2ccccc2)S/C1=C/c1cccs1	aSyn 5UTR act -117.3
Cc1ccccc1-c1nc(-c2cccnc2)no1	aSyn 5UTR act -226.6
CCOc1ccc(NC(=O)c2ccccc2SC)cc1	aSyn 5UTR act -110
Cc1cc(C)nc(Sc2ncnc3c2oc2ccccc23)n1	aSyn 5UTR act -64
Cc1ccc(Nc2ncccc2C(N)=O)cc1[N+](=O)[O-]	aSyn 5UTR act -201
Cc1cc(C(=O)CSc2nnnn2-c2ccccc2)c(C)n1-c1ccc2c(c1)OCO2	aSyn 5UTR act -90.9
O=C(O)c1cc(N/N=C/c2cccs2)ccc1Cl	aSyn 5UTR act -253
Cn1c2ccccc2c(=O)c2ccc(C#Cc3ccccn3)cc21	aSyn 5UTR act -137.2
N/C(=N\OC(=O)c1ccc(Cl)cc1)c1cccnc1	aSyn 5UTR act -186.8
Cc1[nH]nc(Nc2ccc(Br)cc2)c1[N+](=O)[O-]	aSyn 5UTR act -163.5
Cc1nc2c(sc3nc4c(cc32)COC(C)(C)C4)c(=O)n1CC(=O)NCc1ccco1	aSyn 5UTR act -69
Cc1ccc2nc(N/N=C/c3ccco3)cc(C)c2c1	aSyn 5UTR act -185.5
COc1ccc(C2C=C(c3ccccc3)Nc3nnnn32)cc1 (stereo not given)	aSyn 5UTR act -168
N#C/C(=C\c1ccc(F)cc1)c1nc(-c2ccco2)cs1	aSyn 5UTR act -167
C=CCn1c(SCC(=O)c2[nH]c(C)c(C(=O)OCC)c2C)nc2scc(-c3ccc(OC)c(OC)c3)c2c1=O	none
N#CC1=C(N)Oc2cc(N)ccc2C1c1cccc(F)c1 (stereo not given)	aSyn 5UTR act -137.5
CC(=O)N(C)c1ccc(N=Nc2c(C)[nH]n(C(N)=S)c2=O)cc1	aSyn 5UTR act -112.5
COc1cc(/C=N\Nc2nc3ccccc3[nH]2)cc(OC)c1OC	aSyn 5UTR act -81.5
N#CC1=C(N)NC(SCc2ccc(F)cc2)=C(C#N)C12CCCCC2	aSyn 5UTR act -83
Cc1nn(-c2ccc(N3CCCCC3)nn2)c(C)c1CCC(=O)Nc1cc(F)ccc1F	aSyn 5UTR act -65.3
COC(=O)c1ccc2c(c1)C(C)(C)C(/C=C/c1ccc(OC)c(OC)c1OC)=[N+]2C	none
Cc1cccc(-c2nc(=S)c3c(o2)CCCC3)c1	aSyn 5UTR act -133
CC(C)(C)n1ncc2c(=O)n(CC(=O)NCc3ccc(F)cc3)cnc21	aSyn 5UTR act -90
COc1ccc(C(=O)N/N=C(/C)c2cccc(NC(=O)C(F)(F)F)c2)cc1	aSyn 5UTR act -108
CC(=O)c1ccc(NC(=O)CSc2nccn2CCc2ccccc2)cc1	aSyn 5UTR act -128.2
COC(=O)N1N=C(c2ccccc2)CC1(O)C(F)(F)F (stereo not given)	aSyn 5UTR act -64.7
COc1ccc(Nc2c(-c3ccco3)nc3ccc(C)cn23)cc1	aSyn 5UTR act -89
O=C(NNC(=O)c1cccs1)c1ccc(Br)cc1	aSyn 5UTR act -78
COc1ccc(OCc2cc(C(=O)N3CCC(OC)CC3)no2)c2ccccc12	aSyn 5UTR act -69.5
O=c1c2c(nc3cc(-c4ccc(Br)cc4)[nH]n13)CCCC2	aSyn 5UTR act -95
COC(=O)c1ccc2c(=O)n3c(nc2c1)SCC(c1ccccc1)=N3	aSyn 5UTR act -112
O=C(Nc1ccc2c(c1)OCO2)c1cc(-c2ccccc2Cl)on1	aSyn 5UTR act -143
COc1ccc(-c2coc3cc(O)ccc3c2=O)cc1OC	aSyn 5UTR act -66
